NS1 function inh – influenza NS1 inhibition. AID 2326. Potency, µM (series often up to 46.1 µM). 270,000 compounds, 0.4% hits; calls by dose curve; further: actives are rising curves; nearly all actives have a fitted effect of over 50% in size
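Recovery from NS1-induced slow growth read by OD600 in budding yeast switched to galactose assay medium (pH 6.0, -URA) at 1:100 dilution. Compound 23 nl per well; the matching strain lacking NS1 serves as control.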
Pf growth 96h – P. falciparum growth inhibition at 96 hour, primary screen for plastid delayed-death inhibitors. P. falciparum luciferase reporter growth, 96 h. Potency, µM (doses to about 28.7 µM), most hits filed as inhibitors. 320,000 compounds, 6.9% hits. AID 504834
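P. falciparum expressing integrated firefly luciferase, in erythrocytes at 2% hematocrit, 0.05% parasitemia, incubated with compounds 96 h at 37 C, 5% CO2. Growth inhibition read as loss of luminescence; two-generation exposure targets delayed-death apicoplast inhibitors.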
HCV inh – inhibitors of hepatitis C virus infection. 340,000 compounds, 3.4% hits. Huh7.5.1 HCVcc-Cre infection, luciferase reporter, 44 h. Potency, µM (series often up to 41.8 µM), hits mostly inhibitors. AID 651820
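Cells (1,000/well) were plated 4 h before compound, then infected with HCVcc-Cre virus (~0.5 moi). After 44 h further culture, infection was read as luciferase luminescence following a 15 min substrate incubation at room temperature.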
AMA1 RON2 block – inhibitors of Plasmodium falciparum AMA1-RON2 interaction; AlphaScreen AMA1-biotinylated RON2 peptide binding; Potency, µM (doses to about 58.2 µM), hits mostly inhibitors; 360,000 compounds, 0.2% hits; AID 720542; further: nearly all actives have a fitted effect of over 45% in size
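AMA1 (3D7) with his tag at 25 nM final met compounds first, then biotinylated RON2 peptide at 25 nM; detection used donor plus acceptor beads, 10 µg/mL apiece, read by AlphaScreen after 30 min at room temperature.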
SARS PLP yeast – inhibitors of SARS-CoV papain-like protease in yeast; S. cerevisiae expressing SARS-CoV PLpro, growth rescue; Potency, µM (top dose mostly 32.9 µM), usual class: activators; 330,000 compounds, 0.19% hits; AID 485353; calls by dose curve; further: nearly all actives have a fitted effect of over 55% in size
Pf growth 48h – P. falciparum growth inhibition at 48 hours (one generation); P. falciparum luciferase growth in erythrocytes, 48 h; Potency, µM (highest dose often 28.7 µM), usual class: inhibitors; 310,000 compounds, 5.9% hits; AID 504832
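First compound was added to culture medium, then infected red cells at 0.1% parasitemia and 2% hematocrit (final). After incubation at 37 C under 5% CO2, luciferase detection reagent was dispensed and light output recorded.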
A number is an active result; . = inactive; ? = inconclusive; / = no result shown; [ ] = remark or other dose. In the library only some 12% were active in any assay of this set; here they are far more common. Unless noted, the call rests on the fitted dose curve; in most records, active means well fitted curve in the direction sought with a large enough effect; inconclusive means small, poorly fitted or top-dose-only effect, or another doubt; inactive means no such curve, though single readings can be large; an effect the other way counts as inactive or inconclusive.

SMILES	NS1 function inh	Pf growth 96h	HCV inh	AMA1 RON2 block	SARS PLP yeast	Pf growth 48h
COC(=O)c1ccc(Cn2c(C)c(C(=O)Nc3cccc(Oc4ccccc4)c3)sc2=O)o1	/	/	/	.	/	/
O=C(O)c1ccccc1NC(=O)C(Cc1ccccc1)N1C(=O)c2ccccc2C1=O (stereo unspecified)	.	?	.	.	.	.
NC(=O)C1CCN(c2ncnc3c2c(-c2ccccc2)cn3-c2ccccc2)CC1	.	10.4µM	.	.	.	/
C[C@H](CO)N1C[C@H](C)[C@@H](CN(C)C(=O)C2CCCCC2)OCc2cn(nn2)CCCC1=O	/	/	/	.	/	/
COc1cc2sc3ccc(C#CC4(O)CCCCC4)cc3c(=O)c2cc1OC	/	/	?	.	/	/
CN1CCN(c2ccccc2NC(=O)COc2ccc(Cl)cc2)CC1	.	.	.	.	.	.
CCCCC(=O)NCCc1ccc(S(N)(=O)=O)cc1	.	.[5.75 µM]	.	.	.	.
NCC1C2CCC(O2)C1CO (stereo unspecified)	/	/	/	.	/	/
CNc1ccc(C=C2C=Cc3ccccc32)cc1	/	/	?	25µM	/	/
COc1cccc(-c2nn3c(-c4ccccn4)nnc3s2)c1	.	.	.	.	.	/
CC(C)n1c2ccccc2c2cc([N+](=O)[O-])ccc21	.	4.7µM	8.9µM	.[2.32 µM]	.	?
CCC(Oc1ccccc1)C(=O)NCCCN1CCOCC1 (stereo unspecified)	.	.	.	.	.	.
CCOC(=O)c1ccc(N2C(=O)C(CC(N)=O)N(CCc3ccc(OC)c(OC)c3)C2=S)cc1 (stereo unspecified)	.	.	.	.	.	15µM
COC(=O)c1ccc(NC(=O)C(=O)N2CCN(C(=S)Nc3cccc(C)c3C)CC2)cc1	.	0.465µM	.	.	.	.
CC(C)C(=O)Nc1nnc(NC(=S)Nc2ccccc2)s1	/	11.7µM	.	.	.	.
COc1ccc(C(=O)C2CCCN(C(=O)c3cccnc3SC)C2)c(C)c1 (stereo unspecified)	.	?	.	.	.	?
Cc1c(C(=O)NNC(=S)Nc2ccc(S(N)(=O)=O)cc2)oc2ccccc12	.	?	.	.	.	?
CCN(CC)c1ccc(NC(=O)CCc2nnc3ccc(N4CCCC4)nn23)c(C)c1	.	?	.	.	.	12µM
NC1=NC(=O)/C(=C/c2cn(Cc3ccccc3)c3ccccc23)S1	?	?	?	.	.	2.1µM
CCCN(CC(=O)Nc1ccccc1OC)C(=O)c1cc(-c2ccccc2)nn1-c1ccccc1	/	?	11µM	.	.	?
Oc1cc2ccccc2nc1-c1ccccc1Cl	.	?	.	.	.	7.38µM
Cc1ccc(OCC2Cn3c(nc4c3c(=O)[nH]c(=O)n4C)O2)cc1C (stereo unspecified)	.	.	.	.	.	.
CC(C)(C)c1ccc(C(=O)N2CCN(CCNC(=O)C(=O)NCc3ccc(Cl)cc3)CC2)cc1	.	.	11µM	.	.	.
Cn1c(=O)c2c(nc(N3CCNCC3)n2Cc2ccccc2Cl)n(C)c1=O	.	.	.	.	.	.
COc1cc(NC(=O)CCC(=O)Nc2ccc3nc(N4CCOCC4)cc(C)c3c2)cc(OC)c1OC	.	.	?	.	.	.
CCN(CC)S(=O)(=O)c1ccc(N2CCOCC2)c(NC(=O)c2sccc2C)c1	/	/	?	.	.	/
CN(C)c1oc(-c2ccccc2Cl)nc1P(=O)(c1ccccc1)c1ccccc1	.	11.7µM	?	.	.	/
Cc1ccc(NC(=O)N2CCC(NC(=O)c3cccc(C)c3)CC2)cc1	.	10.4µM	.	.	.	?

Bioassay records: PubChem BioAssay, National Center for Advancing Translational Sciences (NCATS)
